Redox activity (% of DA3003), Potency and outcome data for 23 compounds are collected here from PubChem BioAssay (NCATS).

Assay [1] is described as follows: Primary redox qHTS assay for identification of artifact compounds. (AID 1845223). The essentials:
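Redox-cycling detection via DTT (250 uM final) oxidation coupled to Amplex Red (25 uM)/HRP (250 mU/mL) in HBSS. 15 min preincubation plus 30 min after DTT, room temperature. Ex/Em 525/598 nm; 4-parameter Hill fit against DMSO and 10 uM DA3003.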

The nature of assay [2]: Quantitative High-Throughput drug screen in 47 multiple myeloma cell lines against the NCATS MIPE library collection: FR4_PLB cell viability assay (AID 1918924; also: nearly all actives have a fitted effect of over 35% in size; also: potency is read from the fitted curve at half-maximal effect). The essentials:
(§1)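 Relative luminescence from CellTiter-Glo served as the viability signal, referenced to DMSO-treated (100%) and cell-free medium (0%) controls. Treatment lasted 48 hours at 37C with 500 cells per well.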

The nature of assay [3]: Quantitative High-Throughput drug screen in 47 multiple myeloma cell lines against the NCATS MIPE library collection: Delta47_JCRB cell viability assay (AID 1918925; also: nearly all actives have a fitted effect of over 45% in size; also: potency is read from the fitted curve at half-maximal effect). The essentials: (§2)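 We plated 500 myeloma cells per well, pinned in MIPE 4.0 compounds, and incubated for 48 hours at 37C. ATP was then quantified with CellTiter-Glo, with DMSO and media-only wells defining 100% and 0%.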

A short description of assay [4]: Quantitative High-Throughput drug screen in 47 multiple myeloma cell lines against the NCATS MIPE library collection: AMO1_DSMZ cell viability assay (AID 1918927; also: nearly all actives have a fitted effect of over 30% in size; also: potency is read from the fitted curve at half-maximal effect). The essentials:
as §2

Assay [5] in a line: Quantitative High-Throughput drug screen in 47 multiple myeloma cell lines against the NCATS MIPE library collection: ARP1_JJKsccF8 cell viability assay (AID 1918928; also: nearly all actives have a fitted effect of over 40% in size; also: potency is read from the fitted curve at half-maximal effect). The essentials: (§3)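 500 cells/well; MIPE 4.0 library pinned in; 48 h, 37 °C, 5% CO2; CellTiter-Glo ATP luminescence. Controls: DMSO = 100% viability, medium only = 0%.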
The nature of assay [6]: Quantitative High-Throughput drug screen in 47 multiple myeloma cell lines against the NCATS MIPE library collection: KMM1_JCRB cell viability assay (AID 1918960). Also: nearly all actives have a fitted effect of over 30% in size. Also: potency is read from the fitted curve at half-maximal effect. The essentials: as §3
Assay [7] can be described thus: Quantitative High-Throughput drug screen in 47 multiple myeloma cell lines against the NCATS MIPE library collection: Karpas417_ECACC cell viability assay (AID 1918961). Also: potency is read from the fitted curve at half-maximal effect. The conditions noted are these: Karpas417 myeloma viability, CellTiter-Glo ATP luminescence, 48 h; viability (% of DMSO): at 45.8 µM (top of the series). Put shortly:
as §1

Assay [8] can be described thus: Quantitative High-Throughput drug screen in 47 multiple myeloma cell lines against the NCATS MIPE library collection: ARD_JJKsccE7 cell viability assay (AID 1918929; also: potency is read from the fitted curve at half-maximal effect). Put shortly: as §2
Assay [9] can be described thus: Quantitative High-Throughput drug screen in 47 multiple myeloma cell lines against the NCATS MIPE library collection: EJM_DSMZ cell viability assay (AID 1918926; also: nearly all actives have a fitted effect of over 30% in size; also: potency is read from the fitted curve at half-maximal effect). The essentials:
as §2

A short description of assay [10]: Quantitative High-Throughput drug screen in 47 multiple myeloma cell lines against the NCATS MIPE library collection: Karpas620_DSMZ cell viability assay (AID 1918959). Also: nearly all actives have a fitted effect of over 30% in size. Also: potency is read from the fitted curve at half-maximal effect. The essentials: as §1

Results filed as inconclusive are left out. A number with no mark means an inactive call. Active and inactive are the calls of the source. Calls follow the shape of the dose curve; as a rule, active = well fitted curve in the direction sought with a large enough effect; inconclusive = small, poorly fitted or top-dose-only effect, or another doubt; inactive = no such curve, though single readings can be large; an effect the other way counts as inactive or inconclusive.

Consider `CCC(=O)N1CCN(c2ccc(-n3c(=O)ccc4cnc5ccc(-c6cnc7ccccc7c6)cc5c43)cc2C(F)(F)F)CC1`, for which the redox activity (% of DA3003) in [1] was -10.4% [at 11.5 µM]. For the same compound, the Potency is 0.0132 µM (active) in assay [2] and 0.0166 µM (active) in assay [3].

Regarding `Cc1ccccc1-n1c(Cn2nc(-c3cccc(O)c3)c3c(N)ncnc32)nc2cccc(C)c2c1=O`, the call in [1] was inactive. Also, the Potency in [2] was 8.33 µM (active); in assay [3] it was 2.96 µM (active); in assay [4] it was 0.372 µM (active); in [5], 3.32 µM (active); in [6], 0.935 µM (active); in assay [7], 4.18 µM (active).

For `Cc1csc(-c2nnc(Nc3ccc(Oc4ncccc4-c4ccnc(N)n4)cc3)c3ccccc23)c1`, the compound was classed as inactive in assay [1]. Also, the Potency in [2] was 16.6 µM (active); in assay [3], 23.5 µM (active); in assay [4], 2.96 µM (active); in assay [5], 5.26 µM (active); in [8] it was 23.5 µM (active); in assay [6], 14.8 µM (active).

With `NC(=O)c1noc([C@H](CCCC2CCCCC2)CC(=O)NO)n1`, the call in assay [1] was inactive. Moreover, the Potency in [2] is 6.62 µM (active); in assay [3] it was 9.35 µM (active); in assay [9] it was 14.8 µM (active); in assay [4], 4.18 µM (active); in assay [5] it was 14.8 µM (active); in assay [10], 7.43 µM (active).

On to `CN1CCC(COc2cnc(-c3cccc(Cn4nc(-c5cccc(C#N)c5)ccc4=O)c3)nc2)CC1`, for which, in assay [1], the call was inactive. Further, the Potency is 26.4 µM (active) in assay [2], 0.209 µM (active) in assay [3] and 20.9 µM (active) in [5]. In addition, the Potency result in assay [8] and in assay [6] was “inactive” in each case.

With `Cn1c(=O)c(-c2c(Cl)cccc2Cl)cc2cnc(Nc3cccc(C(=O)O)c3)nc21`, the outcome in assay [1] was inactive. Further, the Potency was 5.26 µM (active) in assay [2]; 0.469 µM (active) in assay [4]; 1.48 µM (active) in assay [10]; 0.209 µM (active) in [6]; 0.059 µM (active) in [7]. The Potency entry in assay [3] was “inactive”.

For `O=C(CO)N1CCC(c2[nH]nc(-c3ccc(Cl)cc3)c2-c2ccncn2)CC1`, in assay [1], the compound was classed as inactive. For the same compound, the Potency result in [2], in assay [3], in [9], in assay [4], in [5] and in [10] was “inactive” in each case. In addition, the Potency entry in assay [6] was “inactive”.

For `CCN1CCN(c2ccc(Nc3cc(N(C)C(=O)Nc4c(Cl)c(OC)cc(OC)c4Cl)ncn3)cc2)CC1`, the result in assay [1] was inactive. In addition, the Potency was 18.7 µM (active) in assay [2] and 0.0093 µM (active) in assay [3]. Besides, the Potency entry in assay [4], in [5], in assay [10] and in [6] was “inactive” in each case.

As to `CC(C)(O)CC(=O)NCCn1ccc2ncnc(Nc3ccc(Oc4cccc(C(F)(F)F)c4)c(Cl)c3)c21`, the outcome in assay [1] was inactive. Besides, the Potency in [2] is 26.4 µM (active); in [3] it was 18.7 µM (active); in [9], 1.87 µM (active); in assay [4], 16.6 µM (active); in [10] it was 5.9 µM (active); in assay [6], 5.26 µM (active).

Take `O=C(O)CCNc1cc(N2CCc3ccccc3CC2)nc(-c2ccccn2)n1`: the compound was called inactive in assay [1]. The Potency result in [2], in assay [3], in assay [8] and in [7] was “inactive” in each case.

Regarding `O[C@@H](COc1cccc2ncccc12)CN1CCN(C2c3ccccc3[C@@H]3[C@H](c4ccccc42)C3(F)F)CC1` (some centres undefined), in [1], the call was inactive. Besides, the values for the Potency in [2], in [3] and in [9] were 23.5 µM (active), 16.6 µM (active) and 23.5 µM (active), respectively. The Potency result in assay [4], in assay [8], in assay [10], in assay [6] and in assay [7] was “inactive” in each case.

`COc1cc(Nc2nc3ccccc3nc2NS(=O)(=O)c2ccc(NC(=O)c3ccc(C)c(OC)c3)cc2)cc(OC)c1`: in assay [1], the outcome was inactive.

Turning to `O=c1[nH]nc(OCCCc2ccc(Cl)cc2)c(NCc2cccnc2)c1Br`, the compound was called inactive in assay [1]. The Potency was 16.6 µM (active) in [2]; 4.18 µM (active) in assay [3]; 18.7 µM (active) in assay [9]; 7.43 µM (active) in assay [4]; 18.7 µM (active) in [5]; 18.7 µM (active) in [6]. Moreover, the Potency in assay [7] is 4.69 µM (active).

Turning to `CNc1nc(Nc2ccc(C(=O)N3CCOCC3)cc2OC)ncc1Cl`, the compound was classed as inactive in assay [1]. Besides, the Potency result in assay [2], in assay [3], in assay [9], in assay [4] and in [6] was “inactive” each time.

Regarding `Cc1nc2c([nH]1)CCN(C(=O)c1ccc(NC(=O)c3ccccc3-c3ccccc3)cc1)c1ccccc1-2`, in [1], the compound was classed as inactive. Also, the Potency entry in assay [9] is “inactive”. Also, the Potency in assay [4] is 18.7 µM (active).

On to `Cc1cc(-c2ncc(CC(=O)Nc3ccc(-c4cnccn4)cn3)cc2C)ccn1`, for which the compound was called inactive in [1]. The values for the Potency in [3], in [4] and in assay [8] were 14.8 µM (active), 11.8 µM (active) and 9.35 µM (active), respectively.

As for `CCn1c(-c2nonc2N)nc2cncc(CNC3CCNCC3)c21`, the result in assay [1] was inactive. Moreover, the Potency result in assay [2] and in assay [9] was “inactive” each time. In [5], the Potency is 10.5 µM (active).

Take `NC1(C(=O)N[C@@H](CCO)c2ccc(Cl)cc2)CCN(c2ncnc3[nH]ccc23)CC1`: the compound was classed as inactive in [1]. The Potency was 0.0833 µM (active) in assay [3]; 10.5 µM (active) in [9]; 1.87 µM (active) in [4]; 2.09 µM (active) in assay [5]; 0.0469 µM (active) in [8]; 2.64 µM (active) in assay [10]. Besides, in assay [6], the Potency is 0.118 µM (active).

For `CN(C)c1ccc(-c2nc3ncc(Cl)c(N4CCN(CC(=O)Nc5nccs5)CC4)c3[nH]2)cc1`, the result in [1] was inactive. Also, the results for the Potency in assay [2] and in assay [9] were 2.09 µM (active) and 5.9 µM (active), respectively. In [6], the Potency result is “inactive”.

As to `CC1=C(C(=O)Nc2cc3cn[nH]c3cc2F)C(c2ccc(C(F)(F)F)cc2)CC(=O)N1` (centres undefined), the call in [1] was inactive. The Potency result in assay [3], in [9], in [5], in assay [10] and in [6] was “inactive” throughout.

For the compound `Nc1[nH]nc2nnc(-c3c(-c4ccccc4)nn4ccccc34)cc12`, the compound was called inactive in assay [1]. In addition, the Potency in assay [3] is 4.69 µM (active); in assay [4], 1.66 µM (active); in assay [8], 2.96 µM (active); in assay [6], 4.69 µM (active).

Turning to `Cc1nc(C(=O)NCC(=O)O)c(O)c2ccc(Oc3ccccc3)cc12`, in [1], the call was inactive. Also, the Potency entry in assay [3], in [9], in assay [5] and in [10] was “inactive” in each case.

On to `CCNC(=O)c1noc(-c2cc(C(C)C)c(O)cc2O)c1-c1ccc(CN2CCOCC2)cc1`, for which, in assay [1], the outcome was inactive. In [3], the Potency is 0.0662 µM (active).
